{
  "source": "the supplement of paper PMC8975748",
  "note": "Counter-ions that a name gives are not always drawn.",
  "data": [
    {"test_system": "Saccharomyces cerevisiae BY4741 SeMeCo community", "experiment": "z-score of subpopulation abundance vs DMSO median, subpopulation auxotrophic for H; higher = larger share of this subpopulation than in DMSO controls", "details": "10 µM; 24 h; SM minimal medium; subpopulation (auxotrophy): H", "summary_of_the_method": "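Automated confocal microscopy of paraformaldehyde-fixed cells was used to follow a Saccharomyces cerevisiae BY4741 community carrying four plasmids, each restoring one auxotrophy and encoding a distinct fluorescent protein. The community was pre-grown overnight to OD600 1.0, diluted to 0.3, and added at 70 µl to 384-well plates acoustically predosed with library drugs (10 µM final) for 24 h of growth in minimal SM medium. Single-auxotroph fluorescent strains set thresholds and autofluorescence correction, and each subpopulation's abundance was scored as a z-score against the vehicle-well median.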", "values": [
      {"compound": "CN[C@@H]1[C@H](O[C@H]2[C@H](O[C@H]3[C@H](O)[C@@H](O)[C@H](NC(=N)N)[C@@H](O)[C@@H]3NC(=N)N)O[C@@H](C)[C@]2(O)CO)O[C@@H](CO)[C@H](O)[C@H]1O", "note": "[Dihydrostreptomycin sulfate]", "z-score of subpopulation abundance": -0.62},
      {"compound": "C=CCc1ccc(O)c(-c2ccc(O)c(CC=C)c2)c1", "note": "[Honokiol]", "z-score of subpopulation abundance": -1.34},
      {"compound": "COCCCN1CCC(NC(=O)c2cc(Cl)c(N)c3c2OCC3)CC1", "note": "[Prucalopride]", "z-score of subpopulation abundance": -0.52},
      {"compound": "COCC(=O)Nc1cc(Sc2ccccc2)ccc1N=C(NC(=O)OC)NC(=O)OC", "note": "[Febantel]", "z-score of subpopulation abundance": 0.91},
      {"compound": "Cc1ccsc1/C=C/C1=NCCCN1C", "note": "[Morantel tartrate]", "z-score of subpopulation abundance": -1.74},
      {"compound": "CCn1cc(C(=O)O)c(=O)c2cc(F)c(N3CCNCC3)cc21", "note": "[Norfloxacin]", "z-score of subpopulation abundance": 0.31},
      {"compound": "CC[C@H]1OC(=O)C[C@@H](O)[C@H](C)[C@@H](O[C@@H]2O[C@H](C)[C@@H](O[C@H]3C[C@@](C)(O)[C@@H](O)[C@H](C)O3)[C@H](N(C)C)[C@H]2O)[C@@H](CC=O)C[C@@H](C)C(=O)/C=C/C(C)=C/[C@@H]1CO[C@@H]1O[C@H](C)[C@@H](O)[C@@H](OC)[C@H]1OC", "note": "[Tylosin]", "z-score of subpopulation abundance": 2.22},
      {"compound": "COC(=O)C1=C(C)NC(C)=C(C(=O)OC2CCCN(Cc3ccccc3)C2)C1c1cccc([N+](=O)[O-])c1", "note": "(stereo not drawn) [Benidipine HCl]", "z-score of subpopulation abundance": 0.92},
      {"compound": "CC1=C[C@H]2C(=O)O[C@H]3C[C@@H](C/C=C(\\C)C[C@@H](C)/C=C/C=C4\\CO[C@H](/C1=N\\O)[C@@]42O)O[C@@]1(CC[C@H](C)[C@@H](C)O1)C3.CC[C@H]1O[C@]2(CC[C@@H]1C)C[C@@H]1C[C@@H](C/C=C(\\C)C[C@@H](C)/C=C/C=C3\\CO[C@@H]4/C(=N\\O)C(C)=C[C@@H](C(=O)O1)[C@]34O)O2", "note": "[Milbemycin Oxime]", "z-score of subpopulation abundance": 2.17},
      {"compound": "CC1=Nc2ccc(Cl)cc2S(=O)(=O)N1", "note": "[Diazoxide]", "z-score of subpopulation abundance": -0.86},
      {"compound": "O=C(O)c1cc(O)c2c(c1)[C@H]([C@H]1c3cc(C(=O)O)cc(O)c3C(=O)c3c(O[C@@H]4O[C@H](CO)[C@@H](O)[C@H](O)[C@H]4O)cccc31)c1cccc(O[C@@H]3O[C@H](CO)[C@@H](O)[C@H](O)[C@H]3O)c1C2=O", "note": "[Sennoside A]", "z-score of subpopulation abundance": 0},
      {"compound": "Oc1ccc([C@H]2COc3cc(O)ccc3C2)cc1", "note": "[Equol]", "z-score of subpopulation abundance": -0.53},
      {"compound": "COc1ccc2cc(CCC(C)=O)ccc2c1", "note": "[Nabumetone]", "z-score of subpopulation abundance": -1.58},
      {"compound": "CO/N=C(\\C(=O)N[C@@H]1C(=O)N2C(C(=O)OC(C)OC(C)=O)=C(COC(N)=O)CS[C@H]12)c1ccco1", "note": "(stereo partly drawn) [Cefuroxime axetil]", "z-score of subpopulation abundance": -0.4},
      {"compound": "CNCCCN1c2ccccc2CCc2ccccc21", "note": "[Desipramine Hydrochloride]", "z-score of subpopulation abundance": 0.31},
      {"compound": "CCCCCOc1ccccc1/C(=C\\SC)n1ccnc1", "note": "[Neticonazole Hydrochloride]", "z-score of subpopulation abundance": 16.5},
      {"compound": "CC(C(=O)O)c1ccc2c(c1)[nH]c1ccc(Cl)cc12", "note": "(stereo not drawn) [Carprofen]", "z-score of subpopulation abundance": 3.31},
      {"compound": "C=CCN1CCCC1CNC(=O)c1cc2nn[nH]c2cc1OC", "note": "(stereo not drawn) [Alizapride HCl]", "z-score of subpopulation abundance": -0.87},
      {"compound": "CO/N=C(\\C(=O)N[C@@H]1C(=O)N2C(C(=O)O)=C(CSc3nc(C)c(CC(=O)O)s3)CS[C@H]12)c1csc(N)n1", "note": "[Cefodizime Sodium]", "z-score of subpopulation abundance": -0.25},
      {"compound": "C[C@H](NCc1ccc(OCc2cccc(F)c2)cc1)C(N)=O", "note": "[Safinamide Mesylate]", "z-score of subpopulation abundance": 0.45},
      {"compound": "Cc1ccnc(NS(=O)(=O)c2ccc(N)cc2)n1", "note": "[Sulfamerazine]", "z-score of subpopulation abundance": 0.49},
      {"compound": "N=C(N)NS(=O)(=O)c1ccc(N)cc1", "note": "[Sulfaguanidine]", "z-score of subpopulation abundance": -0.42},
      {"compound": "C=C[C@H]1CN2CC[C@H]1C[C@@H]2[C@@H](O)c1ccnc2ccc(OC)cc12", "note": "[Quinidine sulfate]", "z-score of subpopulation abundance": 0.89},
      {"compound": "O=C(Nc1ccc(Oc2ccc(Cl)cc2)c(Cl)c1)c1cc(I)cc(I)c1O", "note": "[Rafoxanide]", "z-score of subpopulation abundance": 1.91},
      {"compound": "COC(=O)Nc1nc2cc(C(=O)c3ccccc3)ccc2[nH]1", "note": "[Mebendazole]", "z-score of subpopulation abundance": 1.06},
      {"compound": "Nc1nc(N)c2nc(-c3ccccc3)c(N)nc2n1", "note": "[Triamterene]", "z-score of subpopulation abundance": 2.44},
      {"compound": "CC(=O)N1CCN(c2ccc(OCC3COC(Cn4ccnc4)(c4ccc(Cl)cc4Cl)O3)cc2)CC1", "note": "(stereo not drawn) [Ketoconazole]", "z-score of subpopulation abundance": 0.08},
      {"compound": "Cc1onc(-c2ccccc2)c1C(=O)N[C@@H]1C(=O)N2[C@@H]1SC(C)(C)[C@@H]2C(=O)O", "note": "[Oxacillin sodium monohydrate]", "z-score of subpopulation abundance": -0.05},
      {"compound": "CC[C@H]1OC(=O)[C@H](C)[C@@H](O[C@H]2C[C@@](C)(OC)[C@@H](O)[C@H](C)O2)[C@H](C)[C@@H](O[C@@H]2O[C@H](C)C[C@H](N(C)C)[C@H]2O)[C@](C)(O)C[C@@H](C)C(=O)[C@H](C)[C@@H](O)[C@]1(C)O", "note": "[Erythromycin thiocyanate]", "z-score of subpopulation abundance": -1.72},
      {"compound": "CCn1cc(C(=O)O)c(=O)c2cc(F)c(N3CCNC(C)C3)c(F)c21", "note": "(stereo not drawn) [Lomefloxacin HCl]", "z-score of subpopulation abundance": 0.73},
      {"compound": "CNS(=O)(=O)CCc1ccc2[nH]cc(C3CCN(C)CC3)c2c1", "note": "[Naratriptan HCl]", "z-score of subpopulation abundance": -0.46},
      {"compound": "CO[C@@]1(NC(=O)CSC[C@@H](N)C(=O)O)C(=O)N2C(C(=O)O)=C(CSc3nnnn3C)CS[C@@H]21", "note": "[Cefminox Sodium]", "z-score of subpopulation abundance": 1.45},
      {"compound": "CNCCCC1c2ccccc2C=Cc2ccccc21", "note": "[Protriptyline hydrochloride]", "z-score of subpopulation abundance": 0.19},
      {"compound": "CC1CCc2c(N3CCC(O)CC3)c(F)cc3c(=O)c(C(=O)O)cn1c23", "note": "(stereo not drawn) [Nadifloxacin]", "z-score of subpopulation abundance": -0.1},
      {"compound": "C[n+]1ccccc1/C=N/O", "note": "[Pralidoxime chloride]", "z-score of subpopulation abundance": -1.61},
      {"compound": "Oc1ccc(Cl)c2cccnc12", "note": "[Cloxiquine]", "z-score of subpopulation abundance": 13.1},
      {"compound": "N[C@H]1CONC1=O", "note": "[L-Cycloserine]", "z-score of subpopulation abundance": 5.08},
      {"compound": "CCN(CC)CC#CCOC(=O)C(O)(c1ccccc1)C1CCCCC1", "note": "(stereo not drawn) [Oxybutynin chloride]", "z-score of subpopulation abundance": -0.41}
    ]}
  ]
}
